BJeLR viability: BJeLR cell viability loss | inhibition, % (concentration not given with the values) | AID 1554 | BJeLR (HRASV12) viability, CellTiter-Glo ATP luminescence, 48 h | 300,000 tested, 0.17% active; in the data active = inhibition above about 50%; inconclusive = no clear call, values can overlap the other calls
SARS 3CLpro inh: SARS-CoV 3CLpro protease inhibition; recombinant SARS-CoV 3CLpro, quenched FRET peptide cleavage; inhibition, % at 6 µM; 290,000 tested, 0.14% active; AID 1706; in the data active = inhibition above about 12%
Bead autofluor: compound fluorescence in toxin protease inhibitor counterscreen. compound autofluorescence counterscreen, microsphere flow cytometry; stronger effect = higher value. fluorescence intensity (concentration not given with the values). 360,000 tested, 3.1% active. AID 624483; in the data active = fluorescence intensity above about 16000; inconclusive = no clear call, values can overlap the other calls
BoNT-A LC inh2: blocks Botulinum neurotoxin A light chain protease; inhibition, % at 10 µM; multiplex microsphere protease substrate cleavage, flow cytometry; 360,000 tested, 0.17% active; note: plate controls were buffer without enzyme for full effect and enzyme alone for no effect
Anthrax LF prot: anthrax lethal factor protease inhibition; P15917; multiplex microsphere protease cleavage assay, LF; inhibition, % at 10 µM; 360,000 tested, 0.12% active; AID 588501; note: plate controls were buffer without enzyme for full effect and enzyme alone for no effect
BoNT-F LC inh: blocks Botulinum neurotoxin F light chain protease | inhibition, % at 10 µM | 360,000 tested, 0.22% active | Multiplex microsphere protease cleavage assay, flow cytometry; in the data active = inhibition above about 35%, passing the limit was not always enough; inconclusive = no clear call, values can overlap the other calls; note: plate controls were buffer without enzyme for full effect and enzyme alone for no effect
The depositor's hits bear a star; ? = inconclusive; nt = no result shown; ! = not active in a repeat. Only some compounds are listed: those with a hit (about 3.6% of all), similar ones and a draw of the others. Cut-off read from the data, not from the text of the source, unless noted: active = inhibition above about 30%; inconclusive = no clear call, values can overlap the other calls; inactive = below that.

SMILES	BJeLR viability	SARS 3CLpro inh	Bead autofluor	BoNT-A LC inh2	Anthrax LF prot	BoNT-F LC inh
COC(=O)[C@H](CCSC)NC(=O)NCCC1=CCCCC1	-5	2	11220	0	-1	-2
CCOc1ccc(S(=O)(=O)N(CC(=O)Nc2cccnc2)c2ccc(F)cc2)cc1	10	-1	6562	-4	0	-2
Cc1ccc(S(=O)(=O)N(C)Cc2cc3ccccc3[nH]c2=O)cc1	0	-1	22031*	0	-9	-2
COc1ccccc1NS(=O)(=O)c1ccc(NC(=O)N2CCCCC2)cc1	7	0	6714	-1	-2	-5
CCCN1C(=O)CN(C2CCCCCC2)C(=O)C1c1ccc(C)cc1 (configuration not stated)	2	0	23066*	-1	2	-2
COc1ccc(N2CCN(Cc3nc4c(c(=O)n(C)c(=O)n4C)n3CC(C)=O)CC2)cc1	-6	-3	20509*	-2	-2	-2
O=C(Nc1ccc(C(=O)N2CCOCC2)cc1)C1CC1	nt	nt	3910	0	-1	1
COC(=O)c1ccc2c(c1)C(C)(C)C(/C=C/c1ccc(OC)c(OC)c1OC)=[N+]2C	52*	4	2506	0	-4	-23
CCOC(=O)c1cnn(CCOC(=O)C2CC2)c1NC(=O)C1CC1	0	-2	20293*	1	-2	-2
O=C(OCc1ccccc1F)c1ccc2c(c1)-c1ccccc1C2=O	5	1	19102*	3	2	0
CC(=O)Nc1ccc(S(=O)(=O)NCCSCc2c(Cl)cccc2Cl)cc1	5	5	21984*	-4	-2	-7
O=[N+]([O-])c1ccc(N2CCN(Cc3ccccc3)CC2)c2c1no[n+]2[O-]	nt	nt	5852	2	-7	6
Cc1ccc(C)c(NC(=O)CN(C)C(=O)COc2cccc3c2OC(C)(C)C3)c1	6	nt	6350	1	2	-1
CCN(CC)c1ccc(C(=O)c2ccccc2C(=O)O)c(O)c1	5	0	23518*	?	-2	-5
Cc1ccc2[nH]c(=O)c(C(c3nnnn3C(C)(C)C)N3CCN(C(=O)c4ccco4)CC3)cc2c1 (configuration not stated)	3	3	10855	1	3	-1
COc1ccc2c(c1)CCC1C2=NN(/C(C)=C\C(C)=O)C1c1ccc(F)cc1 (configuration not stated)	4	3	34486*	?	?	?
O=C(O)c1cccc(CSc2nnc(Cc3ccccc3)o2)c1	0	4	22785*	?	1	-2
O=C(CSc1nc2nn(-c3ccccc3)c(=O)c-2c2n1CCCCC2)Nc1ccccc1[N+](=O)[O-]	nt	nt	6121	0	-4	1
CC(C)Oc1ccc(C(=O)O)c(C(=O)O)c1	-18	-5	25281*	?	-1	-5
Cn1c(SCc2cccc(Cl)c2)nc(C(F)(F)F)cc1=O	8	0	18749*	2	-6	3
CCc1sc(C(=O)NC)cc1Br	11	-2	20040*	7	2	9
O=C(NC1=NCCS1)c1cccs1	-5	3	4826	-2	-5	-4
COc1ccc(C2=NOC(C(=O)Nc3ccc(C)cc3)C2)cc1OC (configuration not stated)	3	-2	21677*	2	3	3
CCOc1c(C)cc(-c2ncccc2O)cc1C	11	-1	22538*!	-1	-2	-4
O=C(NCc1ccco1)c1ccc(CS(=O)(=O)c2cccc(C(F)(F)F)c2)o1	1	-2	22579*	-2	-10	-6
SMILES	BJeLR viability	SARS 3CLpro inh	Bead autofluor	BoNT-A LC inh2	Anthrax LF prot	BoNT-F LC inh
CCN1CCN(CCNC(=O)CCCCCn2c(=O)[nH]c3cc(C(=O)OC)ccc3c2=O)CC1	11	-2	23054*	-2	-2	-3
Nc1c(C(=O)NCc2ccco2)c2nc3ccccc3nc2n1Cc1ccccc1	3	-9	2590	7	2	-2
O=C(c1cccs1)N(Cc1ccccn1)Cc1ccco1	1	4	24079*	-1	-3	-1
COc1cc(CCN(C(C)=O)C2C(=O)Nc3ccccc3N=C2c2ccc3c(c2)OCO3)cc(OC)c1 (configuration not stated)	nt	nt	5516	0	1	-6
CCc1nc(SCc2cc(Cl)ccc2OC)n[nH]1	-4	5	17236*	-4	0	-8
O=C(Nc1ccc2c(c1)OCO2)c1cnc2n(c1=O)CCS2	-20	-2	22821*	1	-6	-6
COc1ccc(N2CCN(C(=O)CNC(=O)c3ccco3)CC2)cc1	8	0	5267	4	-1	10
COc1ccc(CN(C)C(=O)[C@H]2O[C@@H](n3ccc(N)nc3=O)[C@H](O)[C@@H]2O)cc1OC	nt	nt	6140	0	-5	0
COc1ccc(NC(=O)CSc2nc(C)c3c(c2C#N)CCCC3)cc1	-2	-3	21814*	0	0	-2
Cn1nccc1C(=O)N1CCN(c2ccccc2F)CC1	0	-2	5886	2	4	0
O=C(c1ccc2c(c1)OCCCO2)c1cccs1	1	5	22559*	?	-1	-4
NC(=O)CN1CCOCCOCCN(CC(N)=O)CCOCCOCC1	-3	0	3613	1	-2	1
COCCN1C[C@@H](CO)O[C@@H](n2cnc3c(N(C)C(C)C)ncnc32)C1	nt	nt	4324	0	1	-11
O=C(c1ccc(F)cc1)N1CCN(S(=O)(=O)c2ccc(Br)cc2)CC1	-8	-1	5433	-2	-2	0
O=C(CSCCc1ccccn1)Nc1ccc(Br)cn1	-7	2	23013*	0	0	-1
O=C(CN1CCC(NC(=O)c2ccccc2)CC1)NCc1ccccc1F	2	4	15747	2	-3	0
CC1=NN(c2ccccc2)C(=O)C1C(=O)c1cc([N+](=O)[O-])cc([N+](=O)[O-])c1 (configuration not stated)	-1	3	4080	0	4	-2
CCCc1nnc(NC(=O)CCCN2C(=O)c3ccccc3C2=O)s1	4	1	2716	0	-2	-6
CCn1c(SC/C=C/c2ccccc2)nnc1-c1cnccn1	1	0	21032*	-1	-4	-4
COc1ccc2nc3n(c(=O)c2c1)-c1ncccc1C(=O)NC3CC(C)C (configuration not stated)	nt	nt	3825	0	-5	-3
Cc1ccccc1CN1CCN(CC(=O)NCc2ccccc2)C1=O	-1	-4	20841*	-3	-1	-2
